Measured values taken from PubChem BioAssay.
Calls of active or inactive are those of the source.

Tests used:
[1] = target: Albumin (Bos taurus) (UniProt P02769); experiment: bovine serum albumin binders on microarray, profiling panel, artefact control for SMM control protein annotation, biochemical, small-molecule microarray, Alexa647 label, 635/667 nm fluorescence (AID 1118); conditions: BSA-A647 binding, fluorescence 635 nm, higher = more signal;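 note: score merges 667 nm emission intensity and signal-to-noise per printed compound spot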
Chain of Albumin (Bos taurus) (P02769 whole entry, looked up): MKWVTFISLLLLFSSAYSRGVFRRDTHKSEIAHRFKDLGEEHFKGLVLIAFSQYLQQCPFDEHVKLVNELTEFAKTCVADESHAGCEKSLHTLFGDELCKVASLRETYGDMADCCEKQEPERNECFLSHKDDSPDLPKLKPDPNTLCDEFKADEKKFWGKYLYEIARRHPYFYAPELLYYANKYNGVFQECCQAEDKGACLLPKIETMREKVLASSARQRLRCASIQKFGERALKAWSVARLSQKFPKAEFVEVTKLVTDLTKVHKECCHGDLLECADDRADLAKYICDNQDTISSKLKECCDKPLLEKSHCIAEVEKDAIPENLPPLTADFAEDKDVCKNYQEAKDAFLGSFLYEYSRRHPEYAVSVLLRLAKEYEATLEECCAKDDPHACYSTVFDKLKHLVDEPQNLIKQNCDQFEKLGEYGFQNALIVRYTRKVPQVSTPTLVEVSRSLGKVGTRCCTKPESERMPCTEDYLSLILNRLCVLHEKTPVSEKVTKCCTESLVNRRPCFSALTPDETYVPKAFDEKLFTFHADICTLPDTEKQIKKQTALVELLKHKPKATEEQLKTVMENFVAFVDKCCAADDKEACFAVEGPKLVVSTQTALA

[2] = small-molecule microarray binders of probe aXIP, primary screen, biochemical, NeuroSMM set, 635/667 nm fluorescence (AID 1119); conditions: higher = more signal, called active from +8 up or from −8 down;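 note: probe is the protein aXip251-270 applied at 1 µg/mL to compound-printed slides; binding of probe to printed compounds measured as 667 nm fluorescence plus signal to noise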
[3] = small-molecule binders of probe aNOTCH3, primary screen, biochemical, small-molecule microarray, 635/667 nm fluorescence (AID 1120); conditions: higher = more signal;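 note: probe is a biotin-tagged antibody raised against NOTCH3 rather than NOTCH3 protein; score merges spot fluorescence near 667 nm with spot signal to noise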
[4] = small-molecule binders of probe aNOTCH2, primary screen, biochemical, small-molecule microarray, 635/667 nm fluorescence (AID 1121); conditions: higher = more signal;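 note: score merges feature fluorescence read at 667 nm with its signal to noise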
[5] = target: Carbonic anhydrase 2 (Homo sapiens) (UniProt P00918); experiment: CAII small-molecule binders, profiling panel, biochemical, small-molecule microarray, Alexa647-labelled CAII (AID 1122); conditions: CAII-A647 binding fluorescence, higher = more signal
[6] = COS7 lysate on small-molecule microarray, probe aHis, 635 nm (AID 1123); conditions: COS7 cell lysate, fluorescence, higher = more signal;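 note: z-score combines 667nm fluorescence intensity with signal-to-noise per printed compound spot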
[7] = compound binding in COS7 lysate, probe aLAP1, primary screen, cell lysate, small-molecule microarray (AID 1124); conditions: probe aLAP1, fluorescence, higher = more signal;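 note: lysate comes from COS7 cells expressing LAP1 and is applied at 0.3 µg/mL; score merges spot fluorescence near 667 nm with signal-to-noise over triplicate slides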
[8] = tested on: Sam68 (KHDRBS1); experiment: Sam68 small-molecule binders, primary screen, biochemical, small-molecule microarray, 635 nm fluorescence (AID 1125); conditions: small-molecule microarray binding, higher = more signal;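 note: score merges 667 nm channel intensity with signal to noise over triplicate slides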
[9] = tested on: Chordin-like protein 2 (CHRDL2); experiment: CHRDL2 small-molecule binders, primary screen, biochemical, small-molecule microarray, 635 nm fluorescence (AID 1126); conditions: small-molecule microarray binding, fluorescence 635 nm; higher = more signal;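 note: printed compound slides probed with Chrdl2 protein at 4 µg/mL for 1 h at 4 C; score merges 667 nm emission intensity with signal to noise over three replicate slides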
[10] = target: Concanavalin-A (Canavalia ensiformis) (UniProt P02866); experiment: ConA small-molecule binders, primary screen, artefact control for SMM control protein annotation, biochemical, small-molecule microarray, Alexa647 label, 635 nm (AID 1127); conditions: ConA-A647 binding fluorescence, higher = more signal;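 note: z combines 667 nm emission intensity with signal-to-noise across three replicate slides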
Chain of Concanavalin-A (Canavalia ensiformis) (P02866 whole entry, looked up): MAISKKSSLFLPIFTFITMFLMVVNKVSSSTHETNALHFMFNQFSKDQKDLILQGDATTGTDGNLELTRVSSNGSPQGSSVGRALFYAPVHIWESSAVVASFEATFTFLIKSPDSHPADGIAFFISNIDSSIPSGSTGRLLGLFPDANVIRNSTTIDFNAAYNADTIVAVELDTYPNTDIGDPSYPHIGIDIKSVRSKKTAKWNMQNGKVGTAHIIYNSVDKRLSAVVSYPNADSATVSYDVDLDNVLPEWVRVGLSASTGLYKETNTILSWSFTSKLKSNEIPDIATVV

[11] = anti-His antibody binders, primary screen, artefact control for SMM control protein annotation, biochemical, small-molecule microarray, 635 nm fluorescence (AID 1128); conditions: anti-His Alexa647 antibody binding, higher = more signal;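 note: score merges feature fluorescence with signal-to-noise for each printed compound spot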
[12] = tested on: Human papillomavirus type 1a E7 protein (residues 1-88); experiment: HPV1a E7 small-molecule binders, primary screen, biochemical, small-molecule microarray, residues 1-88, 635 nm (AID 1129); conditions: small-molecule microarray binding, fluorescence 635 nm; higher = more signal
[13] = target: Focal adhesion kinase 1 (Homo sapiens) (UniProt Q05397); experiment: small-molecule microarray binders of FAK, primary screen, biochemical, 635/667 nm fluorescence, BSA, DTT (AID 1130); conditions: PTK2 binding, 635 nm fluorescence, higher = more signal;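 note: composite of spot emission at 667 nm and signal to noise over triplicate slides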
Chain of Focal adhesion kinase 1 (Homo sapiens) (Q05397 whole entry, looked up): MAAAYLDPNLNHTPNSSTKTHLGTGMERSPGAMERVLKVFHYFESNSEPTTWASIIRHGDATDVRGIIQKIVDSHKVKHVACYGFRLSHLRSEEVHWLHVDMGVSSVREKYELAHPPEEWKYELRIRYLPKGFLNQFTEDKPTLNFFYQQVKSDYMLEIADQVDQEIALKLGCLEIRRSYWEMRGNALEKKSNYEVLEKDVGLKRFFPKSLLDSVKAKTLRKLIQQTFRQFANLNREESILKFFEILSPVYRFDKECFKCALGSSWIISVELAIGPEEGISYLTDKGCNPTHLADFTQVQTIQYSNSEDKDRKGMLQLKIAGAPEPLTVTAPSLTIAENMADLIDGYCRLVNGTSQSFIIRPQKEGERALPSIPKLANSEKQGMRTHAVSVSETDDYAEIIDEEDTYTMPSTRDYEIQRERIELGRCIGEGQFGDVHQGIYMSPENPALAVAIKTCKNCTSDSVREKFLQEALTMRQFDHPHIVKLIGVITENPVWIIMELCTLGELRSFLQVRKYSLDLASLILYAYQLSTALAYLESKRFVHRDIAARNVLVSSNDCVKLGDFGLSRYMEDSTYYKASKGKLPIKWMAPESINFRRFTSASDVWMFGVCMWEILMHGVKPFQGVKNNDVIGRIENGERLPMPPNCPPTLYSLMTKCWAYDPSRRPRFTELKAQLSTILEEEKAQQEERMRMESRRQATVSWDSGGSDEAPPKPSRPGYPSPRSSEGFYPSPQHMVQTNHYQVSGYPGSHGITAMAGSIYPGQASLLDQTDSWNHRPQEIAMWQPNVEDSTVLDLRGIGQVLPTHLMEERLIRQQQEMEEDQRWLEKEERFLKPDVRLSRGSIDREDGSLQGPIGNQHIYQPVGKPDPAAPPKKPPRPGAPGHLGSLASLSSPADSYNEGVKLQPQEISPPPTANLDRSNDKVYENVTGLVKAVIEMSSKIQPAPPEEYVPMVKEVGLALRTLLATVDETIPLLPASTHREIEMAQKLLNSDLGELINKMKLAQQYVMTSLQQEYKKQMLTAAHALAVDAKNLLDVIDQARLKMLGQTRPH

[14] = tested on: Fibrinogen (Alexa647-labelled); experiment: fibrinogen binders on compound microarrays, profiling panel, artefact control for SMM control-protein annotation, biochemical, small-molecule microarray, 635/667 nm fluorescence (AID 1131); conditions: fibrinogen-A647 binding fluorescence, higher = more signal;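 note: z-score merges 667 nm fluorescence with per-spot signal-to-noise over triplicate slides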
[15] = target: Follistatin (Homo sapiens) (UniProt P19883); experiment: follistatin binders on small-molecule microarrays, primary screen, biochemical, small-molecule microarray, 635/667 nm fluorescence (AID 1132); conditions: FST binding, 635 nm fluorescence, higher = more signal
Chain of Follistatin (Homo sapiens) (P19883 whole entry, looked up): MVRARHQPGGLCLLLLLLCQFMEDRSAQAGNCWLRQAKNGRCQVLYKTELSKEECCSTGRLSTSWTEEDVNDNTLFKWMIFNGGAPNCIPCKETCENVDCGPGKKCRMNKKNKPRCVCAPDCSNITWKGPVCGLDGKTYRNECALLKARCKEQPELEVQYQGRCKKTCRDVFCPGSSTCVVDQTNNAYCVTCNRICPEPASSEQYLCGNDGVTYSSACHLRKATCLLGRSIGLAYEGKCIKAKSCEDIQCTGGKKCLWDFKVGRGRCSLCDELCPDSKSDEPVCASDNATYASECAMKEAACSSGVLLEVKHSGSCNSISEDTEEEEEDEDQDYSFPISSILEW

[16] = target: Fibroblast growth factor 2 (Homo sapiens) (UniProt P09038); experiment: FGF2 binders on small-molecule microarrays, primary screen, biochemical, small-molecule microarray, 635/667 nm fluorescence (AID 1133); conditions: small-molecule microarray binding, FGF2, fluorescence 635/667; higher = more signal
Chain of Fibroblast growth factor 2 (Homo sapiens) (P09038 whole entry, looked up): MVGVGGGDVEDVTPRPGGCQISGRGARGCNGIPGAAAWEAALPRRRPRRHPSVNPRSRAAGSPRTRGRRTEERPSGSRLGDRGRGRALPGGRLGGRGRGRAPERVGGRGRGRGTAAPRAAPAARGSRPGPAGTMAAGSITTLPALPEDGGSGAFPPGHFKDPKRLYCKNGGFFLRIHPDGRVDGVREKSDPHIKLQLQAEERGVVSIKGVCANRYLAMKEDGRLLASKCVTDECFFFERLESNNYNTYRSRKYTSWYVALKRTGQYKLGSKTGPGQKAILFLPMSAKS

[17] = mitochondrial membrane potential change in A549 cells, profiling panel, cell-based, JC-1 fluorescence, basal, 24 h, 100 nL (AID 1138); conditions: higher = more signal;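 note: A549 lung adenocarcinoma cells under basal conditions with no added stimulus; test concentration not given here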
[18] = tested on: Lefty1; experiment: Lefty1 binders on small-molecule microarrays, primary screen, biochemical, small-molecule microarray, 635/667 nm fluorescence (AID 1139); conditions: small-molecule microarray binding, fluorescence 635/667; higher = more signal
[19] = tested on: wheat germ agglutinin (Triticum aestivum), Alexa647-labelled; experiment: wheat germ agglutinin binders on compound microarrays, profiling panel, artefact control for SMM control-protein annotation, biochemical, small-molecule microarray, 635/667 nm fluorescence (AID 1140); conditions: WGA-A647 binding, 635 nm fluorescence, higher = more signal;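 note: score merges 667 nm feature emission with signal to noise over triplicate slides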
[20] = target: Luciferin 4-monooxygenase (Photinus pyralis) (UniProt P08659); experiment: firefly luciferase enzyme inhibitors, primary screen, biochemical, luminescence, purified enzyme, 2006 set (AID 1141); conditions: SteadyGlo luminescence, 30 min, higher = more signal, called active from +8 up or from −8 down;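 note: cell-free assay with purified firefly luciferase at 100 ng per well in PBS; test concentration not given here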
Chain of Luciferin 4-monooxygenase (Photinus pyralis) (P08659 whole entry, looked up): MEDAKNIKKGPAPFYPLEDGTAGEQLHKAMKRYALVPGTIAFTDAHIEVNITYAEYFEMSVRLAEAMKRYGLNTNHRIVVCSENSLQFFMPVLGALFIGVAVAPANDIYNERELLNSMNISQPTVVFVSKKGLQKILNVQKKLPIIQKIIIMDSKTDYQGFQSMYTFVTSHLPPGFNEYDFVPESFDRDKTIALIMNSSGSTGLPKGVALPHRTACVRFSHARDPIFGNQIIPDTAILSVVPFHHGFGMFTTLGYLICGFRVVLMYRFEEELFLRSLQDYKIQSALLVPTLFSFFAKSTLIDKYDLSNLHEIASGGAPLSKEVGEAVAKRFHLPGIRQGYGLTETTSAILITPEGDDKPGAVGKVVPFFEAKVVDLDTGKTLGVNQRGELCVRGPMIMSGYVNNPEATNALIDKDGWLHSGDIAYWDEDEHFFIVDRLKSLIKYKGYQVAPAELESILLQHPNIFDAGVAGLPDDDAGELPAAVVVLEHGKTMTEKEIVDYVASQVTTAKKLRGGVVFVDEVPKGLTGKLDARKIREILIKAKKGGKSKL

SMILES | composite z-score [1] | composite Z-score [2] | composite z-score [3] | composite z-score [4] | composite z-score [5] | composite z-score [6] | composite z-score [7] | composite z-score [8] | composite z-score [9] | composite z-score [10] | composite z-score [11] | composite z-score [12] | composite z-score [13] | composite z-score [14] | composite z-score [15] | composite z-score [16] | z-score [17] | composite z-score [18] | composite z-score [19] | z-score [20]
CCN1C(=O)[C@H]2[C@@H]3C(=CC[C@H]2C1=O)C(=O)[C@H]1O[C@H]1[C@H]3O | -0.458 | -0.192 (inactive) | -0.0258 | -0.0531 | -0.156 | 0.141 | 0.426 | 0.657 | 1.21 | 0.725 | 1.21 | 0.491 | -0.204 | 0.185 | 1.21 | 1.42 | -0.923 | 1.39 | 0.207 | -0.415 (inactive)
CCN1C(=O)[C@H]2[C@H]3[C@H](O)[C@H](O)CC(=NO[C@@H]4O[C@H](COC(C)=O)[C@@H](OC(C)=O)[C@H](OC(C)=O)[C@H]4OC(C)=O)[C@@H]3CC[C@H]2C1=O | 0.646 | 0.581 (inactive) | 0.0479 | -0.044 | -0.0179 | 0.415 | 0.781 | 1.22 | 0.58 | -0.441 | -0.36 | 0.839 | 0.211 | 0.744 | 0.898 | 0.747 | -0.282 | 1.6 | 0.696 | 1.15 (inactive)
O=C1C2=CC[C@H]3C(=O)N(C[C@@H]4CCCO4)C(=O)[C@H]3[C@H]2[C@H](O)[C@@H]2O[C@H]12 | 0.335 | -0.275 (inactive) | -0.183 | -0.0928 | -0.145 | -0.534 | -0.246 | 0.244 | 0.362 | 0.397 | 0.286 | 0.611 | 0.146 | -0.0182 | 0.0235 | 0.0043 | 0.982 | 0.233 | -0.153 | -0.518 (inactive)
COC(=O)CC=C[C@@H](C)[C@@H](C=NOC[C@@H](C)[C@H](OCc1ccccc1)C(C)C)OC | -0.469 | -0.235 (inactive) | -0.0647 | -0.124 | -0.12 | 0.266 | -0.61 | 0.447 | 0.386 | 0.102 | 1.86 | -0.0858 | 0.0285 | -0.211 | 0.088 | 0.323 | -1.01 | 0.419 | -0.307 | -0.698 (inactive)
CC(C)=CCCC(C)=CCON=C1C[C@@H](O)[C@@H](O)[C@@H]2[C@@H]3C(=O)N(c4cccc(Oc5ccccc5)c4)C(=O)[C@@H]3CC[C@H]12 | 0.631 | 1.38 (inactive) | -0.0288 | -0.155 | 0.376 | 1.23 | 0.163 | 1.02 | 0.492 | 0.609 | 0.364 | 1.03 | 0.132 | 0.693 | 0.559 | 0.252 | -0.137 | 0.719 | 0.197 | 0.664 (inactive)
O=C(NCCC[N+]1=CC=NC1c1ccccc1)N1CCCc2nc(-c3ccc(Br)cc3)ccc21 (stereo not given) | 0.452 | 0.762 (inactive) | -0.222 | -0.119 | -0.0214 | -0.382 | -0.264 | 0.152 | 0.421 | 0.605 | 0.862 | -0.493 | 0.183 | 0.692 | 0.733 | 0.208 | 1.76 | 0.27 | -0.471 | 0.395 (inactive)
COc1ccc(O[C@H]2C=C[C@@H](c3ccccc3)O[C@@H]2COC(=O)CCC(C)=NOC[C@@H](O)COCc2ccco2)cc1 | 0.214 | -0.22 (inactive) | -0.919 | -0.271 | -0.888 | -1.8 | -0.875 | -0.875 | -3.04 | -2.57 | 0.614 | -0.99 | -0.814 | -3.44 | -2.77 | -2.63 | -0.424 | -1.58 | -0.674 | -0.49 (inactive)
C=CC[C@@H]1C=C[C@H](ON=C(C)CCN2CCCCc3nc(C)c(C)cc32)[C@@H](CO)O1 | 0.0868 | 0.325 (inactive) | -0.0304 | -0.14 | 0.226 | 0.588 | 0.155 | 0.972 | 1.47 | -0.223 | -0.833 | -0.0192 | 0.499 | 0.635 | 1.39 | 1.36 | 0.143 | 1.56 | 0.607 | 1.38 (inactive)
CON=C(C)CCN1CCc2nc(-c3ccccc3)c(-c3ccccc3)cc2C1 | 0.633 | 0.837 (inactive) | -0.132 | -0.0829 | -0.153 | -0.556 | 0.0881 | -0.303 | 0.258 | 1.13 | -0.634 | -0.545 | -0.414 | 0.838 | 0.944 | 0.344 | 2.9 | 0.686 | 0.801 | 0.326 (inactive)
CO[C@@H]1[C@H](O)CO[C@H]1C=Cc1ccccc1 | 0.24 | -0.173 (inactive) | -0.127 | -0.0956 | 0.405 | 0.402 | 0.388 | 0.243 | 0.144 | 0.17 | 0.286 | 0.219 | 0.0086 | 0.543 | 0.251 | 0.273 | -0.75 | 0.28 | -0.07 | -0.339 (inactive)
